Potency and activity (max response) data for 18 molecules are collected here from PubChem BioAssay (NCATS).

Each structure is given as a SMILES string. “And” between values parts separate entries of the source, which are not always exact repeats. Identical values can stand only once. Records with an inconclusive call do not appear. More than one record can exist for a structure, and the calls need not agree. The source made the active and inactive calls. Calls come from the whole dose curve; as a rule, active = well fitted curve in the direction sought with a large enough effect; inconclusive = small, poorly fitted or top-dose-only effect, or another doubt; inactive = no such curve, though single readings can be large; an effect the other way counts as inactive or inconclusive.

A short description of assay [1]: Viability qHTS for spleen associated tyrosine kinase inhibitor (SYKi) drug resistant MV4-11 cells (AID 1963824). Note: nearly all actives have a fitted effect of over 35% in size. Put shortly: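 CellTiter-Glo luminescence, read 10 min after reagent addition, reports viability after a 72 hr compound exposure. Cells are an MV4-11 line made resistant to SYK inhibition, seeded at 500 per well onto compound-containing plates.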
In general terms: Quantitative high-throughput screening tests each substance at several concentrations.

The nature of assay [2]: Quantitative highthroughput screen to assess conditional lethalithy of NOMO1 cells grown in RPMI1640 with untreated serum (RPMI+s) (AID 1963876).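 For Viability: 100% = DMSO wells and 0% = empty wells without cells.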 Note: nearly all actives have a fitted effect of over 35% in size. In short, it runs like this: (§1)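 Each medium arm—HPLM with 10% dialyzed FBS, or RPMI1640 with 5 mM glucose and 10% untreated or dialyzed FBS—was screened against an 11-point, 3-fold compound titration for 48 h at 37 °C, with CellTiter-Glo luminescence as endpoint.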

The nature of assay [3]: Quantitative highthroughput screen to assess conditional lethalithy of NOMO1 cells grown in RPMI1640 with dialyzed fetal bovine serum (RPMI+ds) (AID 1963877).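 For Viability: series mostly up to about 46 µM; 100% = DMSO control wells and 0% = empty wells.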 Note: nearly all actives have a fitted effect of over 30% in size. In short, it runs like this: as §1
Assay [4] in a line: Quantitative highthroughput screen to assess conditional lethalithy of P12 Ichikawa cells grown in Human Plasma-Like Medium with dialyzed fetal bovine serum (HPLM+ds) (AID 1963879). For Viability: series mostly up to about 46 µM. Note: nearly all actives have a fitted effect of over 35% in size. The following applies: Potency: viability. In short, it runs like this:
as §1

The nature of assay [5]: Quantitative highthroughput screen to assess conditional lethalithy of P12 Ichikawa cells grown in RPMI1640 with dialyzed fetal bovine serum (RPMI+ds) (AID 1963880).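 For Viability: 100% = DMSO wells and 0% = empty wells on each plate.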 Note: nearly all actives have a fitted effect of over 35% in size. The following applies: Potency: P12-Ichikawa viability. In short, it runs like this: as §1
Assay [6] can be described thus: Quantitative highthroughput screen to assess conditional lethalithy of P12 Ichikawa cells grown in RPMI1640 with untreated serum (RPMI+s) (AID 1963881).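 For Viability: series mostly up to about 46 µM; 100% = DMSO wells and 0% = empty wells without cells.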 Note: nearly all actives have a fitted effect of over 35% in size. The following applies: Potency: viability. In short, it runs like this:
as §1

A short description of assay [7]: Quantitative highthroughput screen to assess conditional lethalithy of SEM cells grown in Human Plasma-Like Medium with dialyzed fetal bovine serum (HPLM+ds) (AID 1963882). For Viability: series mostly up to about 46 µM. Note: nearly all actives have a fitted effect of over 35% in size. In short, it runs like this:
as §1

The nature of assay [8]: Quantitative highthroughput screen to assess conditional lethalithy of NOMO1 cells grown in Human Plasma-Like Medium with dialyzed fetal bovine serum (HPLM+ds) (AID 1963878).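 For Viability: 100% = DMSO wells and 0% = empty wells on each plate.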 Note: nearly all actives have a fitted effect of over 35% in size. In short, it runs like this:
as §1

Assay [9] can be described thus: Quantitative highthroughput screen to assess conditional lethalithy of SEM cells grown in RPMI1640 with unreated serum (RPMI+s) (AID 1963883).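 For Viability: 100% = DMSO wells and 0% = empty wells without cells.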 Note: nearly all actives have a fitted effect of over 35% in size. In short, it runs like this: as §1
Assay [10] in a line: Quantitative highthroughput screen to assess conditional lethalithy of SEM cells grown in RPMI1640 with dialyzed fetal bovine serum (RPMI+ds) (AID 1963884).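 For Viability: series mostly up to about 46 µM; 100% = DMSO control wells and 0% = empty wells without cells.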 Note: nearly all actives have a fitted effect of over 35% in size. In short, it runs like this: as §1
Assay [11] is described as follows: Cellular viability qHTS for adrenocortical cancer (ACC) cell line NCI-H295R (AID 1963990). Note: nearly all actives have a fitted effect of over 60% in size. In short, it runs like this: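 Viability of NCI-H295R after 48 h of treatment (final up to 46 uM) measured through cellular ATP luminescence.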
A short description of assay [12]: Cellular viability qHTS for adrenocortical cancer (ACC) cell line SW-13 (AID 1963989).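 For activity (max response): cells grown in serum-free medium with ITS supplement; % is set by controls: 0 for no effect and ±100 for the full control effect.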 Note: nearly all actives have a fitted effect of over 65% in size. Particulars: SW-13 ACC cells viability, CellTiter-Glo, 48 h; activity (max response): stronger effect = lower value. In short, it runs like this:
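Here, serum-free SW-13 cultures were dosed up to 46 uM. Following 48 h, ATP-dependent luminescence (CellTiter-Glo) reported viable cells, and logistic modeling produced IC50 values.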
Potency is the fitted concentration of half-maximal effect.

Regarding `C[C@@H]1CN(Cc2ccc(F)cc2)[C@@H](C)CN1C(=O)c1cc2c(C(=O)C(=O)N(C)C)cn(C)c2cc1Cl`, the Potency in assay [1] is 16.4 µM (active). Moreover, the Potency entry in assay [2], in assay [3], in assay [4], in assay [5], in [6] and in [7] was “inactive” each time.

Regarding `CC(C)c1ccccc1Cc1cc(C(=O)Nc2ccc(S(=O)(=O)c3ccccc3C(C)(C)C)cc2)c(O)c(O)c1O`, the Potency in assay [1] is 7.42 µM (active). Besides, the Potency result in assay [2], in assay [3], in assay [8], in [5], in [6] and in [7] was “inactive” in each case. Also, the Potency result in assay [9] was “inactive”.

Turning to `O=c1cc(-c2ccc(O)c(O)c2)oc2cc(O)cc(O)c12`, the Potency in assay [1] was 7.42 µM (active). Also, the Potency result in assay [2], in assay [3], in [8], in assay [5], in [6] and in assay [7] was “inactive” throughout. Further, the Potency result in [10] and in assay [11] was “inactive” each time.

For `CCOC(=O)c1c(C)n(C)c2ccc(O)cc12`, the Potency in [1] is 7.5 µM (active) and inactive. Moreover, the Potency result in assay [2], in [3], in assay [8], in assay [4], in assay [6] and in assay [7] was “inactive” in each case. The Potency result in assay [9], in assay [10] and in assay [11] was “inactive” each time.

Regarding `O=C(Nc1nc2ccccc2n1CCN1CCOCC1)c1cccc([N+](=O)[O-])c1`, the Potency in assay [1] is 2.63 µM (active). Further, the Potency entry in [2], in assay [3], in assay [8], in assay [4], in assay [5] and in assay [7] was “inactive” in each case. Moreover, the Potency result in assay [9], in assay [10] and in [11] was “inactive” each time. For the same molecule, in [12], the activity (max response) is 3.94% (inactive).

`N[C@H](CSC(c1ccccc1)(c1ccccc1)c1ccccc1)C(=O)O`: the Potency in assay [1] was 14.8 µM (active); in [7] it was 16.6 µM (active); in assay [10] it was 13.2 µM (active). For the same molecule, the Potency result in assay [2], in assay [3], in assay [8], in assay [4] and in [11] was “inactive” in each case. The activity (max response) in [12] was -17.5% (inactive).

Turning to `c1ccc2c(CCNc3ccc(Nc4ccncc4)cc3)c[nH]c2c1`, the Potency in assay [1] was 731 nM (active) and 590 nM (active); in assay [2], 16.6 µM (active); in assay [3], 18.7 µM (active); in assay [8], 14.8 µM (active); in [4], 23.5 µM (active); in assay [6], 16.6 µM (active). The Potency was 0.935 µM (active) in [7]; 372 nM (active) in [9]; 0.833 µM (active) in [10]; 1.58 µM (active) in [12]; 3.55 µM (active) in [11].

Regarding `Nc1nccc(-c2ccc3noc(-c4ccc(Cl)cc4)c3c2)n1`, the Potency in assay [1] was 8.33 µM (active). Further, the Potency result in [2], in assay [3], in assay [8], in assay [4], in [5] and in assay [7] was “inactive” in each case. In addition, the Potency result in assay [9], in assay [10] and in assay [11] was “inactive” in each case.

On to `C=CCc1cc(OC)c(O)c(C(=O)NCCO)c1`, for which the Potency entry in assay [1], in assay [2], in assay [3], in [8], in assay [5] and in assay [6] was “inactive” in each case. Also, the Potency entry in assay [9], in [10] and in assay [11] was “inactive” in each case. In assay [12], the activity (max response) was -2.94% (inactive).

Turning to `Clc1ccc(C(c2ccc(Cl)cc2)n2cc[n+](CC(OCc3ccc(Cl)cc3Cl)c3ccc(Cl)cc3Cl)c2)cc1` (configuration not stated), the Potency is 1.86 µM (active) in [1]; 20.9 µM (active) in assay [2]; 26.4 µM (active) in assay [3]; 26.4 µM (active) in assay [8]; 20.9 µM (active) in [6]; 16.6 µM (active) in [7]. Further, the Potency is 13200 nM (active) in assay [9], 5.01 µM (active) in assay [12] and 8.91 µM (active) in assay [11].

As to `CC(=O)NC(C)c1ccc(Oc2ccc(OC(C)C)cc2)cc1` (configuration not stated), the Potency in [1] was 10.8 µM (active). Moreover, the Potency result in assay [2], in [3], in [8], in [5], in assay [6] and in assay [7] was “inactive” in each case. Further, the Potency entry in assay [9] and in assay [10] was “inactive” each time.

As to `O=C(CCN1CCN(C(=O)OCc2cc(Cl)cc(Cl)c2)CC1)c1ccc2[nH]c(=O)oc2c1`, the Potency in assay [1] is 16.6 µM (active). The Potency result in assay [2], in assay [3] and in assay [8] was “inactive” each time. In addition, in [12], the activity (max response) is -15.7% (inactive).

Consider `CCNC(=O)c1cc2c(-c3cc(OCCN4CCCC4)c(Cl)cc3Cl)nc(N)nc2s1`, for which the Potency is 0.162 µM (active) in [1]; 3.72 µM (active) in assay [2]; 4.69 µM (active) in assay [3]; 4.18 µM (active) in assay [8]; 2.96 µM (active) in assay [7]; 2.35 µM (active) in [10]. For the same molecule, the Potency in assay [12] was 1.6 µM (active); in [11] it was 2.54 µM (active).

As to `CC(=O)SCC(Cc1ccccc1)C(=O)NCC(=O)OCc1ccccc1` (configuration not stated), the Potency in assay [1] is 20.9 µM (active); in [2], 6.62 µM (active); in assay [3] it was 6.62 µM (active); in assay [8], 5.9 µM (active); in [4], 18.7 µM (active). Moreover, the Potency result in assay [7], in assay [9], in assay [10] and in assay [11] was “inactive” throughout. Also, the activity (max response) in assay [12] is -5.9% (inactive).

`NCc1ccc(OCCCc2sc(-c3ccc4c(c3)/C(=N/Nc3nc5ccccc5s3)CCC4)nc2C(=O)O)cc1`: the Potency in assay [1] is 9.34 µM (active); in assay [2], 0.0059 µM (active); in assay [3], 0.0166 µM (active); in [4] it was 0.0047 µM (active); in [5], 9.3 nM (active); in [10], 0.0047 µM (active). Further, in [8], the Potency result was “inactive”. In assay [12], the activity (max response) is -8.27% (inactive).

Consider `CCc1cncnc1N1CCN(Cc2nc3ccc(C(F)(F)F)cc3[nH]2)CC1`, for which the results for the Potency in [1] and in [11] were 5.9 µM (active) and 17.8 µM (active), respectively. Also, the Potency result in assay [2], in [3] and in [8] was “inactive” in each case.

In the case of `O=C(Nc1cccc(Nc2ncc(Br)c(NCCc3cnc[nH]3)n2)c1)N1CCCC1`, the Potency in assay [1] is 0.132 µM (active); in assay [2], 5.9 µM (active); in assay [3] it was 11.8 µM (active); in assay [8], 2.96 µM (active); in [4], 0.662 µM (active); in assay [9] it was 166 nM (active).

Consider `N#CC1(c2cccc(C(=O)Nc3cc(Oc4ccc5nc(NC(=O)C6CC6)sc5n4)ccc3F)c2Cl)CC1`, for which the Potency in assay [1] is 0.58 µM (active); in assay [2] it was 3.72 µM (active); in assay [3] it was 2.09 µM (active); in assay [8], 1.32 µM (active); in assay [4], 5.9 µM (active); in [6], 5.26 µM (active). Besides, the Potency in assay [9] was 3720 nM (active).
